Data as given in PubChem BioAssay AID2315 (National Center for Advancing Translational Sciences (NCATS), 2010).
About 27,000 (9.3%) of roughly 290,000 compounds were called active. The sample holds actives, similar compounds and a random draw of the others, so the mix is not that of the screen. Unmarked numbers belong to inactive results. Cut-off read from the data, not from the text of the source: active = inhibition mostly above about 28% (no sharp cut-off); inactive = mostly below about 43%.

test: A qHTS for Small Molecule Inhibitors of Shiga Toxin; conditions: Vero cells, Shiga toxin protein synthesis inhibition reporter; at 38.7 µM, stronger effect = higher value; note: 0% is about no effect

Row | Compound | inhibition
1 | O=C(CCS(=O)(=O)c1ccccc1)Nc1nc2c(s1)CCCC2 | 20.4%
2 | O=C(N/N=C\c1cc2c(cc1Cl)OCO2)c1ccc(Br)s1 | -3.59%
3 | CC(C)Cn1c(=O)c2ccccc2n2c(CCC(=O)NCc3ccccn3)nnc12 | 17.2%
4 | O=C(Nc1cccc([N+](=O)[O-])c1)Nc1ccc(Cl)cn1 | 0.898%
5 | CN1CCc2ccccc2C1Cc1ccccc1NC(=O)c1sc2ccccc2c1Cl (stereo unspecified) | -2.62%
6 | COc1cc2ccccc2cc1C(=O)N(CCN(C)C)c1nc2c(F)cccc2s1 | -10.4%
7 | O=C(N/N=C\c1cccc(Br)c1)c1ccccc1-n1cccc1 | 14.5%
8 | COc1ccc(C(=O)/C=C/c2cccnc2)c(OC)c1 | 0.985%
9 | O=C(CSc1ccc(-c2ccco2)nn1)NCc1ccc2c(c1)OCO2 | 25%
10 | Cc1ccc(C)c(NC(CC(=O)c2ccccc2)C(=O)OCC(=O)c2cccs2)c1 (stereo unspecified) | -2.14%
11 | O=C(CSc1nc(-c2ccccc2)cs1)Nc1cccc([N+](=O)[O-])c1 | 81.3% (active)
12 | Cc1nc(NC(=O)C23CCC(C)(C(=O)O2)C3(C)C)sc1C (stereo unspecified) | -12.8%
13 | COc1cccc(N(CC(=O)NC2CCCC2)C(=O)CCCC(=O)Nc2ccccn2)c1 | -5.09%
14 | Cc1cccc(NC(=S)NCCN(C2CCCCC2)C2CCCC2)c1 | 19.2%
15 | CN1CCN(Cc2c(C(=O)N3CCc4ccccc4C3)nc3ccc(Cl)cn23)CC1 | -6.16%
16 | Cc1ccccc1N1CCN(CC(=O)NCc2ccc(Cl)cc2)CC1 | -5.06%
17 | Cc1cccc(NC(=S)NC(=O)c2ccc(Br)o2)c1 | 105% (active)
18 | Cc1ccc2c(c1)c1ncn(CCC3=CCCCC3)c(=O)c1n2C | 1.3%
19 | CC(C)c1ccc(N(C(=O)c2ccco2)C(C(=O)NC2CCCC2)c2cccnc2)cc1 (stereo unspecified) | 22.5%
20 | O=C(CSc1ncccn1)N1CCCC1 | 15.5%
21 | CCOC(=O)N1CCN(C(=O)c2ccc3c(=O)n(CCc4ccc(OC)c(OC)c4)c(=O)[nH]c3c2)CC1 | -3.86%
22 | Cc1ccc(NC(=O)Nc2ccccc2)c(Br)c1 | 105% (active)
23 | COCCOC(=O)C1=C(C)NC(=O)NC1c1cc2c(cc1Br)OCO2 (stereo unspecified) | 13.8%
24 | COC(=O)c1cn(CC(=O)NCc2cccs2)c2ccccc12 | 64.8% (active)

Row | Compound | inhibition
25 | Cc1nn(-c2ccccc2)c(Cl)c1/C=C/C(=O)c1ccc(O)cc1 | 37.6%
26 | O=S(=O)(Nc1cccc2cccnc12)c1cccc2cccnc12 | -6.53%
27 | Cc1noc(C)c1/C=N/Nc1ccc2ccccc2n1 | 64.2% (active)
28 | Cc1nc(C)c(C(=O)Nc2ccc(C)c(F)c2)o1 | 0.239%
29 | CC(NC(=O)COc1ccc(-c2ccccc2)cc1)C1CCCO1 (stereo unspecified) | 12%
30 | COc1ccc(C)cc1NC(=O)CSc1nc(SC)ns1 | -10.7%
31 | c1ccc(-c2ccc(OCCN3CCOCC3)cc2)cc1 | 86.3% (active)
32 | COc1cccc(-c2nc3ccc(N4CCN(C)CC4)cc3[nH]2)c1 | -25.4%
33 | Cc1ccc(Nc2nnc(SCC(=O)c3cc4ccccc4o3)s2)cc1C | 19.8%
34 | COc1ccccc1N(CC(=O)NC1CCCC1)C(=O)C1(C)CC(=O)N=C2C=CC(C)=CN21 (stereo unspecified) | -13.3%
35 | CCC1CCCCN1C(=O)CSc1nc(C)cc(C)n1 (stereo unspecified) | -8.51%
36 | COc1ccc2nc(C)cc(Nc3cccc(C(=O)O)c3)c2c1 | -3.88%
37 | Cc1ccc(CSc2nnc(-c3cnccn3)n2C)cc1 | 36.7%
38 | Cc1ccc(-c2cc(C(=O)Nc3nn[nH]n3)c3ccccc3n2)c(C)c1 | -11.6%
39 | CCCCC(C(=O)NC(C)(C)C)N(Cc1ccccc1)C(=O)c1snc(C(N)=O)c1N (stereo unspecified) | -1.85%
40 | Cc1cc2c(cc1C)NC(c1ccccn1)C1=C(CC(C)(C)CC1=O)N2 (stereo unspecified) | 51.7% (active)
41 | COc1ccc(-c2cc(=O)oc3cc(OCC(=O)N[C@@H](Cc4c[nH]c5ccccc45)C(=O)O)ccc23)cc1 | 1.78%
42 | OC(COc1ccc2ccccc2c1)Cn1cncn1 (stereo unspecified) | 11%
43 | CN(c1ccccc1)S(=O)(=O)c1ccc2[nH]c(=O)[nH]c2c1 | 21.5%
44 | Cc1ccc(Cn2c(C)c3cnn(CC(=O)NCc4ccccn4)c(=O)c3c2C)cc1 | -6.49%
45 | CC(C)(C)Nc1nc(-c2ccccn2)nc2ccccc12 | -14.9%
46 | O=C(Nc1ccc(NC(=O)c2cccs2)cn1)c1ccco1 | 27.3%
47 | CCCSc1nc2sc3c(c2c(=O)n1-c1ccc(OC)cc1)CCN(C)C3 | -19%
48 | CCCOC(=O)Nc1sc2c(c1C(=O)OCC)CCC2 | -17.5%

Row | Compound | inhibition
49 | O=C(Nc1ccc(-c2csc(Nc3cccc(C(F)(F)F)c3)n2)cc1)c1cccc(C(F)(F)F)c1 | -5.94%
50 | O=S(=O)(c1cccc(-c2cn3ccccc3n2)c1)N1CCCC1 | 16.7%
51 | CCN(CC)S(=O)(=O)c1ccc(NC(=O)CN(c2cccc(F)c2)S(C)(=O)=O)cc1 | -12.2%
52 | COc1ccc(COC(=O)c2n[nH]c3ccccc23)cc1F | 52.9% (active)
53 | Cc1nc2ccccc2c(-c2ccccc2)c1C(=O)c1ccccc1 | -2.44%
54 | O=C(Nc1ccccc1)c1ccco1 | 19.7%
55 | O=C(CSc1n[nH]c(-c2cccnc2)n1)Nc1ccc(Cl)cc1 | -4.36%
56 | O=C(O)C1CCC(CNS(=O)(=O)c2ccc(Br)cc2)CC1 (stereo unspecified) | -6.36%
57 | Cc1nc(Nc2ccccc2F)c2nnn(Cc3ccccc3Cl)c2n1 | -8.68%
58 | Cc1ccc(NC(=S)NCCN2CCOCC2)cc1 | -3.76%
59 | O=C(NCc1cccs1)c1ccc2c(c1)ncn2C1CCCC1 | 38% (active)
60 | Cc1ccc2cc(/C=N/NC(=O)[C@@H]3CCCN3)c(Cl)nc2c1 | 54.3% (active)
61 | COc1cc(OC)c(NS(=O)(=O)c2cn(C)cn2)cc1Cl | 11.1%
62 | CCN(CC)CCN1C(=O)C(=O)/C(=C(/O)c2ccc(OC)c(OC)c2)C1c1ccccn1 (stereo unspecified) | 59.8%
63 | CC(C)c1ccc(Nc2nnc(SCC(=O)c3nnc(-c4ccccc4)o3)s2)cc1 | 58.9% (active)
64 | CCCCCCCCC(=O)NCCOc1ccccc1 | -16.7%
65 | CCOC(=O)Cc1csc(NC(=O)Nc2ccccc2)n1 | 46.4%
66 | Cc1cccc(NC(=S)Nc2ccc(Br)cc2)c1 | 36.6%
67 | CNc1ccc(NC(C)=O)cc1[N+](=O)[O-] | -5.19%
68 | CCCn1cc(S(=O)(=O)c2ccc(C)cc2)c(=O)c2cc(OCC)ccc21 | 3.51%
69 | Cc1ccc(S(=O)(=O)N2CCC(Oc3ccc(-n4cnnn4)cc3)CC2)cc1 | 1.93%
70 | O=[N+]([O-])c1ccccc1NCc1ccc(Cl)cc1 | 48.7% (active)
71 | O=C(Nc1ccc(C(=O)O)cc1)/C(=C\c1ccccc1)NC(=O)c1ccc(Br)cc1 | -9.04%
72 | Cc1nonc1C(=O)N/N=C/c1ccc(O)cc1 | 72.1% (active)

Row | Compound | inhibition
73 | Cc1c2cnn(CC(=O)NCCCN3CC(C)CC(C)C3)c(=O)c2c(C)n1Cc1ccc(Cl)cc1 (stereo unspecified) | 10.2%
74 | Cc1nn(-c2ccccc2)c(Cl)c1C(=O)Nc1ccccc1 | 108% (active)
75 | Cc1ccccc1NC(=O)NCC1CCN(Cc2cccc(Cl)c2)CC1 | -1.26%
76 | C=CCSc1nc2c(c(=O)[nH]c(=O)n2C)n1Cc1ccccc1 | -6.62%
77 | CCc1cccc(NC(=O)CCNS(=O)(=O)c2cccc3nonc23)c1 | -3.23%
78 | Cn1c(=O)n(C)c2cc(C(=O)Nc3ccc4c(c3)OCO4)ccc21 | 33.6% (active)
79 | CC1CN(C(=O)CCC(=O)NCCCN2CCC(Cc3ccccc3)CC2)c2cc(Cl)ccc2O1 (stereo unspecified) | -10.8%
80 | O=C(N/N=C/c1sc(N2CCCCC2)nc1-c1cccs1)c1cccnc1 | -9.51%
81 | Cn1c(=O)n(C)c2cc(C(=O)Nc3ccc(Br)cc3)ccc21 | -10.4%
82 | Cc1ccc(-c2nc(CS(=O)(=O)CC(=O)NCc3ccc4c(c3)OCO4)c(C)o2)cc1 | -3.19%
83 | O=C(CC1Nc2ccccc2NC1=O)Nc1ccccc1NC(=O)CC1Nc2ccccc2NC1=O (stereo unspecified) | 73.6% (active)
84 | COc1ccc(NC(=O)CCN2CCCC2)c(OC)c1 | -1.84%
85 | O=C(Cn1c(=O)sc2ccccc21)Nc1nc2c(s1)CCCC2 | 22.4%
86 | Cc1ccc(CCN2CC(C(=O)NCCc3ccccc3)CC2=O)cc1 (stereo unspecified) | 16.6%
87 | COc1ccc(-c2cc(=O)oc3cc(OC(C)C(=O)Nc4ccc(CN5CCOCC5)cc4)ccc23)cc1 (stereo unspecified) | -3.54%
88 | Cn1cnnc1SCC(=O)NNC(=O)COc1ccc(Br)cc1 | 1.38%
89 | CC(C)(C)NC(=O)NC(=O)COC(=O)CCC1CCCCC1 | -9.95%
90 | COc1ccc(CN(C)C(=O)Cc2c[nH]c3ccccc23)c(OC)c1OC | -4.06%
91 | S=c1[nH]nc(Nc2ccccc2)s1 | -13.5%
92 | CCOc1ccccc1C1CC(c2cccc(NS(C)(=O)=O)c2)=NN1C(=O)c1ccccc1 (stereo unspecified) | 3.98%
93 | COc1ccc(CNc2cc(C)cc(C)c2)cc1OC | -14.7%
94 | O=S(=O)(c1ccccc1)N1CN(Cc2ccc(F)cc2)c2nc3ccccc3nc21 | 45.9% (active)
95 | CCCCCC(=O)NC(=S)NNC(=O)c1ccc([N+](=O)[O-])cc1 | -13.4%
96 | N#Cc1nc(Cc2ccccc2)oc1NCCc1ccccc1 | 64.7% (active)
